# Screening data deposited in PubChem BioAssay by National Center for Advancing Translational Sciences (NCATS).
# SMN2 splice up: enhancers of SMN2 splice variant expression | HEK293 SMN2-luciferase splicing reporter, luminescence, 30-36 h | Potency, µM (highest dose often 46.1 µM), without a hit: at the highest dose activity change, positive = activation, hits mostly activators | hit rate 2.8% among 210,000; note: % of control where 0% means no effect; nearly all actives have a fitted effect of over 55% in size
#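 HEK293 cells carry an SMN2 minigene-luciferase reporter in which exon 7 inclusion puts luciferase in frame. Cells were seeded at 2000 cells/well, attached for 10-12 hours, then exposed to compounds for 30-36 hours at 37C before ONE-Glo luminescence.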
# KinaseGlo FLuc: blocks Kinase-Glo luciferase, a counter-screen artifact; Q27757; hit rate 0.28% among 200,000; Potency, µM (highest dose often 38.3 µM), without a hit: at the highest dose activity change, negative = inhibition, usual class: inhibitors; Kinase-Glo luciferase, ATP luminescence, 8 min; note: % is set by controls: 0 for no effect and ±100 for the full control effect; nearly all actives have a fitted effect of over 60% in size
#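 Compound is pinned into ATP-containing buffer (10 uM ATP, imidazole pH 7.2, 7 mM MgCl2). Kinase-Glo luciferase reagent is then added. Light output is recorded following an 8-min room-temperature incubation.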
# ELG1 genotox: inducers of genotoxicity in HEK293T ELG1-luciferase cells; HEK293T ELG1-luciferase reporter, luminescence, 16 h; Potency, µM (highest dose often 46 µM), for the others: top-dose activity change, positive = activation, most hits filed as activators; hit rate 1.3% among 330,000; note: % of control where 0% means no effect; nearly all actives have a fitted effect of over 60% in size
#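 HEK293T cells expressing luciferase-tagged ELG1 were treated with compound or DMSO for 16 hr at 37°C. Luciferase activity was then read after 30 min with ONE-Glo at room temperature; rising signal flags genetic stress.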
# Rab9 promoter act: Rab9 promoter activation; Potency, µM (doses to about 9.22 µM), for the others: at the top dose activation, negative = inhibition, actives largely listed as activators; AID 485297; hit rate 2.8% among 320,000; Huh7 Rab9 promoter-luciferase reporter, luminescence, 24 h; note: % of control where 0% means no effect; nearly all actives have a fitted effect of over 60% in size
#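 Rab9 promoter-driven luciferase in stably transfected Huh7 cells; 1500 cells/well rested 2 h, exposed to compound in DMSO for 24 h at 37 °C, 5% CO2. Luminescence read 10 min after adding luciferase reagent at ambient temperature.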
# FLuc modulator: firefly luciferase modulation, counter-screen for miR-21 project. hit rate 6.9% among 360,000. purified FLuc, Km substrates, luminescence inhibition. Potency, µM (series often up to 57.5 µM), for the others: at the top dose activity change, negative = inhibition, usual class: inhibitors. AID 588342;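 note: plate controls were vehicle for no effect and reference inhibitor for full effect; nearly all actives have a fitted effect of over 55% in size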
# Target sequence (P08659 whole entry, looked up): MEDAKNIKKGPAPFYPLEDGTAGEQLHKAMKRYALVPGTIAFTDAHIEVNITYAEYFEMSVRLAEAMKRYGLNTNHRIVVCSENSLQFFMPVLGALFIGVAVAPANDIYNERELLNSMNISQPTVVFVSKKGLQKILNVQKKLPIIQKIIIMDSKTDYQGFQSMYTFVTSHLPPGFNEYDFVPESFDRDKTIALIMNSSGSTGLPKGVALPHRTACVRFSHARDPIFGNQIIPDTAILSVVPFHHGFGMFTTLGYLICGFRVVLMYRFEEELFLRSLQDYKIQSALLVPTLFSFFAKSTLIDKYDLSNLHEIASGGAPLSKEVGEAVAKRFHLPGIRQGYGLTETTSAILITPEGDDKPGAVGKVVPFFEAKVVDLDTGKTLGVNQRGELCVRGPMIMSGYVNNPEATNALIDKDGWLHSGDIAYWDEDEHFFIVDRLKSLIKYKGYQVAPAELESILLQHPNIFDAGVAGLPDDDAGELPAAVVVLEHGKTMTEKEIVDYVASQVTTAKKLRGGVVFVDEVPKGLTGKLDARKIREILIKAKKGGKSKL
#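 Purified P. pyralis luciferase, 10 nM final, with Km-level 10 uM D-luciferin and 10 uM ATP in 50 mM Tris acetate pH 7.5, 10 mM Mg acetate, 0.01% Tween-20, 0.05% BSA; 6-point qHTS titration about 60 µM downward; luminescence read.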
# NPC1 promoter act: NPC1 promoter activation. hit rate 2.4% among 320,000. Potency, µM (titrated, usually from 9.22 µM), for the others: top-dose activation, usual class: activators. Huh7 NPC1 promoter luciferase reporter, 24 h. AID 485313; note: % of control where 0% means no effect; nearly all actives have a fitted effect of over 60% in size
#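 Luminescence from an NPC1 promoter-driven luciferase reporter in stably transfected Huh7 cells was measured after 24 h compound treatment at 37 °C, followed by 10 min ambient incubation with luciferase detection reagent.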
# The depositor's hits bear a star; ? = inconclusive; / = not tested or not shown; [ ] = another dose, or the depositor's remark. This is a sample that favours compounds with a hit; in the whole collection about 7.4% have one here. Calls come from the whole dose curve; as a rule, active = well fitted curve in the direction sought with a large enough effect; inconclusive = small, poorly fitted or top-dose-only effect, or another doubt; inactive = no such curve, though single readings can be large; an effect the other way counts as inactive or inconclusive. Potency is the fitted concentration of half-maximal effect.
SMILES,SMN2 splice up,KinaseGlo FLuc,ELG1 genotox,Rab9 promoter act,FLuc modulator,NPC1 promoter act
O=C(CSc1ncccn1)N1CCCc2ccccc21,0%,11%,29%,-3%,0%,0%
O=C(O)/C=C/c1cnn(-c2ccccc2)c1,2µM*,-9%,-4%,0.45µM*,1.5µM*,?
Cc1cc(N/N=C/c2ccc(N(C)C)cc2)nc(NCc2ccccc2)n1,/,/,-12%,-12%,11µM*,2%
Cc1ccc(-n2ncc3c(N4CCCC(C)C4)ncnc32)c(C)c1 (stereo not drawn),/,/,?,2µM*,7.6µM*,3.2µM*
CN(C(=O)c1ccc2nc(N)sc2c1)c1ccccc1,/,/,-1%,1%,-2%,0%
CC(C)(C)c1ccc(OC(=O)c2ccc3snnc3c2)cc1,-10%,3%,0%,-5%,?,-2%
CC(C)(C)c1ccc(OC(=O)c2cccnc2)cc1,12%,-2%,2%,-1%,12µM*,-6%
Cc1cc(=O)n2[nH]c(-c3cccnc3)nc2n1,-24%,?,1%,1%,17µM*,-4%
Cc1cc(OCC(=O)Nc2ccncc2)cc(C)c1Br,-6%,-6%,-7%,0%,-2%,0%
COc1ccc(-c2nnc(SCc3cc(=O)c4cc(C)cc(C)c4[nH]3)n2C)cc1,/,/,/,/,-9%,/
O=C1c2ccccc2NC(c2ccc(Br)o2)N1O (stereo not drawn),/,/,11%,17%,-30%,20%
COc1ccccc1CNC(=O)COC(=O)c1ccc(C)c(S(=O)(=O)N2CCOCC2)c1,/,/,-1%,-2%,1%,-5%
Cc1ccc(N2C(=O)N(CC(=O)Nc3ccc(C)c(C)c3)C(=O)C2C)cc1 (stereo not drawn),/,/,-2%,-5%,?,0%
Cc1cccc(-n2nnnc2SCc2csc(-c3ccccc3)n2)c1,-38%,4%,-3%,-2%,5%,-7%
Cc1nn(C)c(Cl)c1/C=N/OC(=O)c1ccccc1,0%,-2%,1%,-2%,12µM*,-3%
CC(C)(C)c1ccc(O)c(CN(Cc2cc(C(C)(C)C)ccc2O)c2ccccc2)c1,-2%[9.22 µM],-2%[7.66 µM],/,/,/,/
Nc1ccc(C(=O)Nc2cccc(N)c2)cc1,/,/,17%,?,21µM*,?
O=C(COC(=O)Cc1ccccc1F)Nc1ccc(SC(F)F)cc1,?,-4%,0%,-3%,13µM*,-2%
Cc1nn(C)cc1/C=N/NC(=O)c1ccc2c(c1)OCO2,-16%,-9%,13%,-41%,17µM*,0%
COc1ccc(CNC(=O)c2cnn(-c3ccc(F)cc3)c2-n2cccc2)cc1,/,/,/,/,-17%,/
Cc1ccccc1CN1CCCN(CC(=O)Nc2ccc3c(c2)OCCO3)S1(=O)=O,/,/,/,/,-12%,/
O=c1oc2ccccc2cc1-c1nc(-c2cccc(Cl)c2)cs1,/,/,/,/,3%,/
CC(C)(C)c1ccc(NC(=O)C2=CC=CN3CCS(=O)(=O)N=C23)cc1,/,/,?,?,/,30%
COc1ccccc1/C=C/C(=O)Nc1ccc2c(c1)CCC2,13µM*,-1%,?,1.8µM*,4.3µM*,3.2µM*
CC(=O)c1ccc(NC(=O)Nc2ccc3c(c2)N(C)C(=O)CS3)cc1,-20%,1%,-13%,16%,24µM*,0%
SMILES,SMN2 splice up,KinaseGlo FLuc,ELG1 genotox,Rab9 promoter act,FLuc modulator,NPC1 promoter act
Cc1ccc(Cl)cc1NC(=O)Cn1c(C)csc1=O,/,/,5%,0%,2%,0%
COc1ccc(NC(=O)Nc2cc(NC(=O)Nc3ccc(OC)cc3)c(C)nc2C)cc1,20%,1%,2%,-5%,0%,-2%
CCn1cnc2cc(NCc3nc4ccccc4n3C)ccc21,7.1µM*,?,1.6µM*,0.5µM*,3µM*,0.79µM*
CC(=O)Nc1ccc(C2NC(=O)c3ccccc3O2)cc1 (stereo not drawn),/,/,-1%,10%,-2%,7%
CC(C)CN(C(=O)COc1ccc([N+](=O)[O-])cc1)c1c(N)n(CC(C)C)c(=O)[nH]c1=O,/,/,1%,1%,4%,-2%
Cc1ccc(C(=O)O)cc1NC(=S)NC(=O)c1ccc(-c2ccccc2)cc1,/,0%,?,?,1.5µM*,?
COC(=O)Cc1c(C)c2ccc(OCC(C)=O)c(C)c2oc1=O,13µM*,0%,9.2µM*,?,?,?
O=C(Nc1nnc(C2CCCCC2)s1)c1ccco1,?,-3%,?,2µM*,?,4µM*
Cc1ccc(NC(=O)CCc2c(C)nn(-c3ccc(N4CCCCC4)nn3)c2C)cc1C,/,/,12%[9.26 µM],?,12µM*,?
CN(C)S(=O)(=O)n1cc(/C=C(\NC(=O)c2ccccc2Cl)C(=O)N2CCOCC2)c2ccccc21,/,/,?,2%,1%,1%
CN(C)c1ccc(C(=O)/C=C/c2ccc(Br)cc2)cc1,7%,-3%,13%,27%,1.7µM*,25%
COCc1cc(C)nc2sc(C(=O)Nc3ccc(OC(F)(F)F)cc3)c(N)c12,-13%,/,/,/,-3%,/
O=C(NN1CCOCC1)c1ccccc1,/,/,-6%,3%,0%,7%
O=C1OC(c2ccc3c(c2)OCO3)N(C(=O)c2ccc(Cl)c(Cl)c2)c2ccccc21 (stereo not drawn),13µM*,-5%,?,3.2µM*,-1%,?
COc1cc(NC(=O)c2cccs2)c(C(=O)OCC(=O)c2cc(C)n(-c3ccccc3)c2C)cc1OC,13%,-4%,-7%,-20%,5.4µM*,-17%
